Where “and” joins values, the source holds several entries; their conditions need not be identical. Equal values may be shown once. A number with no mark means an inactive call. Inconclusive results are not listed. A call without a number means that no potency is given here. Calls of active or inactive are those of the source. Unless noted, calls come from the whole dose curve; as a rule, active = well fitted curve in the direction sought with a large enough effect in the repeat runs; inconclusive = weak or mixed curves; inactive = no such curve, though single readings can be large; an effect the other way counts as inactive or inconclusive.
How the values were obtained:
[1] = qHTS assay to identify small molecule antagonists of the androgen receptor (AR) signaling pathway using the MDA cell line in the presence of 0.5 nM R1881 - cell viability counter screen (AID 1259242); note: nearly all actives have a fitted effect of over 45% in size; note: potency is the fitted concentration of half-maximal effect
In short: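 Cytotoxicity toward MDA-kb2 cells is measured by CellTiter-Fluor live-cell protease fluorescence after 16 hr compound exposure at 37C in the presence of 0.5 nM R1881 stimulator.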

[2] = molecular target: Androgen receptor (Homo sapiens) (UniProt P10275); test: qHTS assay to identify small molecule antagonists of the androgen receptor (AR) signaling pathway using the MDA cell line in the presence of 0.5 nM R1881 (AID 1259243); note: nearly all actives have a fitted effect of over 50% in size; note: potency is the fitted concentration of half-maximal effect
Androgen receptor (Homo sapiens), sequence (P10275 whole entry, looked up): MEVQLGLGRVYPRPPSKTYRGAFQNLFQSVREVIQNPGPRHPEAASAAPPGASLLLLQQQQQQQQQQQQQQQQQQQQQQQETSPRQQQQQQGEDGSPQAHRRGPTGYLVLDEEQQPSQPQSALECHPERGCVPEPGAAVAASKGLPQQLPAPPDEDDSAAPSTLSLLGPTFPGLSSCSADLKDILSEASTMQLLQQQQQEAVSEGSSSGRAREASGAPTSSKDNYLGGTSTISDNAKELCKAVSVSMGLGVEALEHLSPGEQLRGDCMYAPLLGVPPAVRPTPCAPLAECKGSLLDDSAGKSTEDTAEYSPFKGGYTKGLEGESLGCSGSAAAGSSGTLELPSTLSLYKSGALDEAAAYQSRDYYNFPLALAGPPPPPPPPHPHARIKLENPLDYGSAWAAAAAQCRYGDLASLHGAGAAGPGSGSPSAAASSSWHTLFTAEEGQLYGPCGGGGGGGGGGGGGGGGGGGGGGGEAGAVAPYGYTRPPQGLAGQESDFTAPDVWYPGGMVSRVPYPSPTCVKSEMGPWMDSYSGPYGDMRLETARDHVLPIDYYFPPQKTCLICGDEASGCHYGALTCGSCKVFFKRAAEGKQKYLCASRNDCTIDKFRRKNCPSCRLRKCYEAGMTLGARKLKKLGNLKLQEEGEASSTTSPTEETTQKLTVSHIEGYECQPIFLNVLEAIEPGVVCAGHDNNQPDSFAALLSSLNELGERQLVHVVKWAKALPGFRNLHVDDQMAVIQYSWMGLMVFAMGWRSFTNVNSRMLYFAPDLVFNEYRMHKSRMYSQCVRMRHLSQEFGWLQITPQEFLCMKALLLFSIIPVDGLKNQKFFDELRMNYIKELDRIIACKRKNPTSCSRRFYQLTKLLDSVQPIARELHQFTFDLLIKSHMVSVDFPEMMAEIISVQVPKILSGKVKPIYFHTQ
In short: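 Steps: seed MDA-kb2 cells, incubate 5 hr at 37C; pin-transfer compounds in DMSO; add R1881 to 0.5 nM final; incubate 16 hr; add ONE-Glo, wait 30 min at room temperature; read luminescence.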

[3] = molecular target: Estrogen receptor (Homo sapiens) (UniProt P03372); test: qHTS assay to identify small molecule antagonists of the estrogen receptor alpha (ER-alpha) signaling pathway using the BG1 cell line in the presence of 0.1 nM 17-beta-estradiol (AID 1259244); note: nearly all actives have a fitted effect of over 50% in size; note: potency is the fitted concentration of half-maximal effect
Estrogen receptor (Homo sapiens), sequence (P03372 whole entry, looked up): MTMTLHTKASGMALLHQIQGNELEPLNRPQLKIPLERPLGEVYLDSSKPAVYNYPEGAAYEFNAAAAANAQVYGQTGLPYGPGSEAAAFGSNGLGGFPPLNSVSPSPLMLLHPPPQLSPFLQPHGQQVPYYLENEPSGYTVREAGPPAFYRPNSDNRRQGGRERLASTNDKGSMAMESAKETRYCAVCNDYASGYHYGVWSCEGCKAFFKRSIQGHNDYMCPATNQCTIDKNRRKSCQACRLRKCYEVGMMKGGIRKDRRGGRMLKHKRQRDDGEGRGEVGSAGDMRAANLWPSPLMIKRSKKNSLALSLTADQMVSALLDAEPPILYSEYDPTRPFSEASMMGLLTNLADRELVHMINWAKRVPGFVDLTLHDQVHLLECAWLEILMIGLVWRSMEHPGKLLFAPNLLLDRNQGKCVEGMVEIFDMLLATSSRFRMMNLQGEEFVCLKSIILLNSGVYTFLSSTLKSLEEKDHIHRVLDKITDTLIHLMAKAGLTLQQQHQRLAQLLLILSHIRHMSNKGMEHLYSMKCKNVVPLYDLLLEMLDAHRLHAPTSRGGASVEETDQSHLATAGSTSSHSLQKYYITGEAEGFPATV
In short: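 After 5 days in hormone-depleted medium (charcoal-stripped serum, no phenol red), VM7Luc4E2 cells were seeded, incubated 24 h, then co-treated with compound and 0.1 nM (final) estradiol for 22 h before luminescence detection.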

[4] = qHTS assay to identify small molecule HDAC inhibitors (AID 1259364); note: top concentration of the series differs between compounds; nearly all actives have a fitted effect of over 45% in size
In short: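 Homogeneous cell-based luminescent assay of endogenous class I/II HDAC activity; HCT-116 cells, 2 h compound exposure, 30 min HDAC-Glo development at RT.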

[5] = qHTS assay to identify small molecule HDAC inhibitors - cell viability counter screen (AID 1259365); note: series mostly up to about 92 µM; nearly all actives have a fitted effect of over 50% in size
In short: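 Cytotoxicity was gauged in wild-type HCT-116 cells after a brief 2hr treatment with DMSO-dissolved compounds at 37C and 5% CO2, using CellTiter-Glo luminescence developed for 30min at room temperature.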

[6] = qHTS assay to identify small molecule agonists of the sonic hedgehog signaling (Shh) pathway - cell viability counter screen (AID 1259366); note: nearly all actives have a fitted effect of over 50% in size; note: potency is the fitted concentration of half-maximal effect
In short: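 Stable Gli1-Luc NIH/3T3 clone, 2,000 cells/well. Compound exposure 24hr at 37C. Read-out: CellTiter-Fluor fluorescence.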

[7] = qHTS assay to identify small molecule agonists of the sonic hedgehog signaling (Shh) pathway (AID 1259368; calls by dose curve;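 note: NIH/3T3-derived 3T3Gli1-Luc cells carrying a stable Gli1-driven firefly luciferase reporter; series mostly up to about 92 µM; nearly all actives have a fitted effect of over 15% in size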)
In short: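 Steps: seed 3T3 Gli1-Luc cells, incubate 4 hr at 37 C, pin-transfer compounds in DMSO alongside a positive control, incubate 24 hr, add luciferase detection reagent, wait 30 min at room temperature, read luminescence.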

[8] = qHTS assay to identify small molecule antagonists of the sonic hedgehog signaling (Shh) pathway - cell viability counter screen (AID 1259367); note: nearly all actives have a fitted effect of over 55% in size; note: potency is the fitted concentration of half-maximal effect
In short: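 Seed 3T3 Gli1-Luc cells at 2,000 per well; incubate 4 hr; add compound in DMSO, then conditioned medium; incubate at 37C with 5% CO2; add CellTiter-Fluor after 23 hr; read fluorescence 1 hr later.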

[9] = qHTS assay to identify small molecule antagonists of the sonic hedgehog signaling (Shh) pathway (AID 1259369; calls by dose curve; note: nearly all actives have a fitted effect of over 45% in size)
In short: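 Inhibition of Shh signalling is measured as reduced Gli1-response-element firefly luciferase output in an NIH/3T3-derived stable reporter clone stimulated with conditioned medium for 24hr.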

`COc1cc(C(C)C)c2c(c1)S(=O)(=O)N(COc1cc(=O)n3cccc(OCCN4CCCCC4)c3n1)C2=O` showed a viability change, negative = cytotoxic [1] of -2.69% [at 19 µM], an activity, negative = inhibition [2] of -16.6% [at 19 µM] and an activity change, negative = inhibition [3] of -10.3% [at 19 µM]. For the same molecule, the activity change, negative = inhibition [4] was -2.47% [at 19 µM], the activity change, negative = cytotoxicity [5] was -0.608% [at 19 µM] and the viability change, negative = cytotoxic [6] was -0.671% [at 19 µM]. The activity change [7] was 1.72% [at 18.9 µM, hits give high values].
For `Cc1ccc(O)cn1`, the Potency [1] was “inactive”, the Potency [2] was “inactive” and the Potency [3] was “inactive”. The Potency [4] was “inactive”, the Potency [5] was “inactive” and the Potency [6] was “inactive”. For the same molecule, the Potency [8] was “inactive” and the Potency [7] was “inactive”.
For `c1cc[nH]c1`, the Potency [1] was “inactive”, the Potency [2] was “inactive” and the Potency [3] was “inactive”. The Potency [4] was “inactive”, the Potency [5] was “inactive” and the Potency [6] was “inactive”. The Potency [8] was “inactive”, the Potency [7] was “inactive” and the Potency [9] was “inactive”.
For `CC1CCCCC1`, the Potency [1] was “inactive”, the Potency [2] was “inactive” and the Potency [3] was “inactive”. The Potency [4] was “inactive”, the Potency [5] was “inactive” and the Potency [6] was “inactive”. The Potency [8] was “inactive”, the Potency [7] was “inactive” and the Potency [9] was “inactive”.
With `COc1nccnc1CC(C)C` the Potency [1] was “inactive”, the Potency [2] was “inactive” and the Potency [3] was “inactive”. The Potency [4] was “inactive”, the Potency [5] was “inactive” and the Potency [6] was “inactive”. For the same molecule, the Potency [8] was “inactive”, the Potency [7] was “inactive” and the Potency [9] was “inactive”.
In the case of `C=C(C)CCCC`, the Potency [1] is reported as “inactive”, the Potency [2] is reported as “inactive” and the Potency [3] is reported as “inactive”. The Potency [4] was “inactive”, the Potency [5] was “inactive” and the Potency [6] was “inactive”. For the same molecule, the Potency [8] was “inactive” and the Potency [7] was “inactive”.
For `CC(=O)C=O`, the Potency [1] was “inactive”, the Potency [2] was “inactive” and the Potency [3] was “inactive”. For the same molecule, the Potency [4] was “inactive”, the Potency [5] was “inactive” and the Potency [6] was “inactive”. For the same molecule, the Potency [8] was “inactive” and the Potency [7] was “inactive”.
With `C[C@@H]1CC[C@H]2C(C)(C)[C@H]3C[C@@]12CC[C@@]3(C)O` the Potency [1] was “inactive”, the Potency [2] was “inactive” and the Potency [3] was “inactive”. For the same molecule, the Potency [4] was “inactive”, the Potency [5] was “inactive” and the Potency [6] was “inactive”. For the same molecule, the Potency [8] was “inactive”, the Potency [7] was “inactive” and the Potency [9] was “inactive”.
With `Cc1cccc(C)n1` the Potency [1] was “inactive”, the Potency [2] was “inactive” and the Potency [3] was “inactive”. The Potency [4] was “inactive”, the Potency [5] was “inactive” and the Potency [6] was “inactive”. For the same molecule, the Potency [8] was “inactive”, the Potency [7] was “inactive” and the Potency [9] was “inactive”.
Molecule `O=S(=O)(O)c1cc(S(=O)(=O)O)c2ccc3c(S(=O)(=O)O)cc(S(=O)(=O)O)c4ccc1c2c43` has a viability change, negative = cytotoxic [1] of -1.34% [at 19 µM], an activity, negative = inhibition [2] of 1.23% [at 19 µM] and an activity change, negative = inhibition [3] of 0.118% [at 19 µM]. For the same molecule, the activity change, negative = inhibition [4] was 4.2% [at 19 µM], the viability change, negative = cytotoxic [6] was 1.66% [at 19 µM] and the viability change, negative = cytotoxic [8] was 0.116% [at 19 µM]. For the same molecule, the activity change [7] was -2.01% [at 18.9 µM, hits give high values].
For `CC1=C(/C=C/C(C)=C/C=C/C(C)=C/C(=O)Nc2ccc(O)cc2)C(C)(C)CCC1`, the Potency [1] was 23.7 µM (active), the Potency [2] was 55.9 µM (active) and 18.8 µM (active) and the Potency [3] was 28 µM (active) and 13.3 µM (active). For the same molecule, the Potency [4] was “inactive”, the Potency [5] was “inactive” and the Potency [6] was 31.4 µM (active) and 21.1 µM (active). The Potency [8] was 28 µM (active) and 21.1 µM (active) and the Potency [7] was “inactive”.
In the case of `CCCCCCCCCCCCCCCCCO`, the viability change, negative = cytotoxic [1] is reported as -1.99% [at 19 µM], the activity, negative = inhibition [2] is reported as -1.74% [at 19 µM] and the activity change, negative = inhibition [3] is reported as 0.173% [at 19 µM]. For the same molecule, the activity change, negative = inhibition [4] was -0.454% [at 19 µM], the activity change, negative = cytotoxicity [5] was 1.77% [at 19 µM] and the viability change, negative = cytotoxic [6] was -3.91% [at 19 µM]. For the same molecule, the viability change, negative = cytotoxic [8] was 5.3% [at 19 µM], the activity change [7] was -2.43% [at 18.9 µM, hits give high values] and the activity change, negative = inhibition [9] was -1.47% [at 19 µM].
For `CCOB(OCC)OCC`, the Potency [1] was “inactive”, the Potency [2] was “inactive” and the Potency [3] was “inactive”. The Potency [4] was “inactive”, the Potency [5] was “inactive” and the Potency [6] was “inactive”. For the same molecule, the Potency [8] was “inactive”, the Potency [7] was “inactive” and the Potency [9] was “inactive”.
With `O=Cc1ccc(F)cc1` the Potency [1] was “inactive”, the Potency [2] was “inactive” and the Potency [3] was “inactive”. The Potency [4] was “inactive”, the Potency [5] was “inactive” and the Potency [6] was “inactive”. For the same molecule, the Potency [8] was “inactive”, the Potency [7] was “inactive” and the Potency [9] was “inactive”.
In the case of `Cc1oc(-c2ccccc2)nc1CCOc1ccc(C[C@H](Nc2ccccc2C(=O)c2ccccc2)C(=O)O)cc1`, the Potency [1] is reported as “inactive”, the Potency [2] is reported as “inactive” and the Potency [3] is reported as “inactive”. The Potency [4] was “inactive”, the Potency [6] was 43.3 µM (active) and the Potency [8] was 48.6 µM (active). The Potency [7] was “inactive”.
For `C[Si](C)O[Si](C)C`, the Potency [1] was “inactive”, the Potency [2] was “inactive” and the Potency [3] was “inactive”. For the same molecule, the Potency [4] was “inactive”, the Potency [5] was “inactive” and the Potency [6] was “inactive”. The Potency [8] was “inactive”, the Potency [7] was “inactive” and the Potency [9] was “inactive”.
With `C[Si](C)(C)Cl` the Potency [1] was “inactive”, the Potency [2] was “inactive” and the Potency [3] was “inactive”. For the same molecule, the Potency [4] was “inactive”, the Potency [5] was “inactive” and the Potency [6] was “inactive”. The Potency [8] was “inactive”, the Potency [7] was “inactive” and the Potency [9] was “inactive”.
In the case of `Cn1cccc1`, the Potency [1] is reported as “inactive”, the Potency [2] is reported as “inactive” and the Potency [3] is reported as “inactive”. For the same molecule, the Potency [4] was “inactive”, the Potency [5] was “inactive” and the Potency [6] was “inactive”. For the same molecule, the Potency [8] was “inactive”, the Potency [7] was “inactive” and the Potency [9] was “inactive”.
For `CCc1cccc(CC)c1NC(=O)C(=O)O`, the Potency [1] was “inactive”, the Potency [2] was “inactive” and the Potency [3] was “inactive”. The Potency [4] was “inactive”, the Potency [5] was “inactive” and the Potency [6] was “inactive”. For the same molecule, the Potency [8] was “inactive”, the Potency [7] was “inactive” and the Potency [9] was “inactive”.
Work on `C=C/C=C/C=C/CCCCC` yielded a viability change, negative = cytotoxic [1] of -0.871% [at 19 µM], an activity, negative = inhibition [2] of 3% [at 19 µM] and an activity change, negative = inhibition [3] of -0.135% [at 19 µM]. For the same molecule, the activity change, negative = inhibition [4] was -2.93% [at 19 µM], the activity change, negative = cytotoxicity [5] was -0.499% [at 19 µM] and the viability change, negative = cytotoxic [6] was -4.32% [at 19 µM]. The viability change, negative = cytotoxic [8] was -2.58% [at 19 µM] and the activity change [7] was -0.134% [at 18.9 µM, hits give high values].
In the case of `CCO[Si](C)(C)OCC`, the Potency [1] is reported as “inactive”, the Potency [2] is reported as “inactive” and the Potency [3] is reported as “inactive”. For the same molecule, the Potency [4] was “inactive”, the Potency [5] was “inactive” and the Potency [6] was “inactive”. The Potency [8] was “inactive”, the Potency [7] was “inactive” and the Potency [9] was “inactive”.
In the case of `CC1CNCC(C)O1` (stereo not drawn), the Potency [1] is reported as “inactive”, the Potency [2] is reported as “inactive” and the Potency [3] is reported as “inactive”. For the same molecule, the Potency [4] was “inactive”, the Potency [5] was “inactive” and the Potency [6] was “inactive”. For the same molecule, the Potency [8] was “inactive” and the Potency [7] was “inactive”.
In the case of `CCCC(=O)OCC(COC(=O)CCC)OC(=O)CCC`, the Potency [1] is reported as “inactive”, the Potency [2] is reported as “inactive” and the Potency [3] is reported as “inactive”. The Potency [4] was “inactive”, the Potency [5] was “inactive” and the Potency [6] was “inactive”. For the same molecule, the Potency [8] was “inactive” and the Potency [7] was “inactive”.
For `CCCCCCCCC(C)=O`, the Potency [1] was “inactive”, the Potency [2] was “inactive” and the Potency [3] was “inactive”. The Potency [4] was “inactive”, the Potency [5] was “inactive” and the Potency [6] was “inactive”. The Potency [8] was “inactive”, the Potency [7] was “inactive” and the Potency [9] was “inactive”.
